# Legend:
# [1] = molecular target: Sphingosine kinase 1 (Homo sapiens) (UniProt Q9NYA1); conditions: at 1 µM;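 note: mean SPHK1 inhibition value reported from the GSK PKIS kinase panel screen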
# [2] = molecular target: T1, Sphingosine kinase 2 (Homo sapiens) (UniProt Q9NRA0); conditions: at 0.1 µM
# T1 sequence (whole entry): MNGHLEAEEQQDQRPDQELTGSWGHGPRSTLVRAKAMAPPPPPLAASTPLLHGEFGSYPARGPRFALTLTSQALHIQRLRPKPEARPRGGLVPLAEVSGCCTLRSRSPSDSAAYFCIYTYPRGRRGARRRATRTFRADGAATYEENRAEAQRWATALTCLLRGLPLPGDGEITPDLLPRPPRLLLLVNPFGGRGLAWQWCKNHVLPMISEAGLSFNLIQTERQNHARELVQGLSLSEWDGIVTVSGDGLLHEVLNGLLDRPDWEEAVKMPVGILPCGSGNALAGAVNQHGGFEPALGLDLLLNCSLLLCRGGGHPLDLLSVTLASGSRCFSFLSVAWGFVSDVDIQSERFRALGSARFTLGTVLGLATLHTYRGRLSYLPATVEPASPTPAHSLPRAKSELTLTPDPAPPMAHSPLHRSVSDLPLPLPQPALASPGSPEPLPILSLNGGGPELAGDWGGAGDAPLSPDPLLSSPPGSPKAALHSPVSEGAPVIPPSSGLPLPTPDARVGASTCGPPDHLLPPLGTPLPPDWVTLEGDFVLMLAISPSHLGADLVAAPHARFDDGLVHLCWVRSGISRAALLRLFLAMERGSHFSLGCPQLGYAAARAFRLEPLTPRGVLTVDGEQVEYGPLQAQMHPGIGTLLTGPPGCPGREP
# [3] = molecular target: T1, Sphingosine kinase 2 (Homo sapiens); conditions: at 1 µM
# [4] = molecular target: Casein kinase II subunit alpha (Homo sapiens) (UniProt P68400); conditions: at 0.1 µM
# Casein kinase II subunit alpha (Homo sapiens), sequence (P68400 whole entry, looked up): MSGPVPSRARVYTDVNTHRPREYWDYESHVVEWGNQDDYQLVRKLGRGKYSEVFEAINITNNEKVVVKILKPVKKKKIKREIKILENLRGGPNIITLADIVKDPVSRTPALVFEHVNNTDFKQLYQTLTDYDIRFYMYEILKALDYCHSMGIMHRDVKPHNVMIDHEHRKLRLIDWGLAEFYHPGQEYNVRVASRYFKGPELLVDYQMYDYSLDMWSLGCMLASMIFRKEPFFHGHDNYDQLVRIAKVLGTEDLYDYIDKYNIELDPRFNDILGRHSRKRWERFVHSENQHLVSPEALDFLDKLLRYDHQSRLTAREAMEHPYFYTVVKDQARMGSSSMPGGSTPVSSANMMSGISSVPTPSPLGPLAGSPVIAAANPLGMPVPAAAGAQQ
# [5] = molecular target: Casein kinase II subunit alpha (Homo sapiens) (UniProt P68400); conditions: at 1 µM
# [6] = molecular target: T2, Inhibitor of nuclear factor kappa-B kinase subunit alpha (Homo sapiens) (UniProt O15111); conditions: at 0.1 µM
# T2 sequence (whole entry): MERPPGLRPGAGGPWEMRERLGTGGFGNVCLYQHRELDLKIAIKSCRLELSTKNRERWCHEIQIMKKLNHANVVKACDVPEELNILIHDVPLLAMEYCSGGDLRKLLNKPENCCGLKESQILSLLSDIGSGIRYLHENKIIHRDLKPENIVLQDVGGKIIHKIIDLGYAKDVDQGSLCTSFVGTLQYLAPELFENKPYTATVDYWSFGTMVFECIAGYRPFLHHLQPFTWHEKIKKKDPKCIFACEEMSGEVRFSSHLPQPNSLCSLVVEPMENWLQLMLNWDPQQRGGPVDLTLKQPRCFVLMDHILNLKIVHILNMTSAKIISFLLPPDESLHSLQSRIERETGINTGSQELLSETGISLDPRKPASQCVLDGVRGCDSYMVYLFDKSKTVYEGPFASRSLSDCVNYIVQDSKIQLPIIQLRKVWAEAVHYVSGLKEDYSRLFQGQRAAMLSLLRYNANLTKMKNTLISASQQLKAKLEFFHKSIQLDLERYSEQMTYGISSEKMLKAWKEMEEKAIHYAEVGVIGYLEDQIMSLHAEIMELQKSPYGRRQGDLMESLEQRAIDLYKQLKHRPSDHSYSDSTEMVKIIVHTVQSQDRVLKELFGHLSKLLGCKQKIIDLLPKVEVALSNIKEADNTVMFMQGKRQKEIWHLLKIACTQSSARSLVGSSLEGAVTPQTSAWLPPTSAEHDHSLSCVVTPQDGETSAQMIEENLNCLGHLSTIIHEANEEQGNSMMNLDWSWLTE
# [7] = molecular target: T2, Inhibitor of nuclear factor kappa-B kinase subunit alpha (Homo sapiens); conditions: at 1 µM
# [8] = molecular target: T3, Inhibitor of nuclear factor kappa-B kinase subunit beta (Homo sapiens) (UniProt O14920); conditions: at 0.1 µM
# T3 sequence (whole entry): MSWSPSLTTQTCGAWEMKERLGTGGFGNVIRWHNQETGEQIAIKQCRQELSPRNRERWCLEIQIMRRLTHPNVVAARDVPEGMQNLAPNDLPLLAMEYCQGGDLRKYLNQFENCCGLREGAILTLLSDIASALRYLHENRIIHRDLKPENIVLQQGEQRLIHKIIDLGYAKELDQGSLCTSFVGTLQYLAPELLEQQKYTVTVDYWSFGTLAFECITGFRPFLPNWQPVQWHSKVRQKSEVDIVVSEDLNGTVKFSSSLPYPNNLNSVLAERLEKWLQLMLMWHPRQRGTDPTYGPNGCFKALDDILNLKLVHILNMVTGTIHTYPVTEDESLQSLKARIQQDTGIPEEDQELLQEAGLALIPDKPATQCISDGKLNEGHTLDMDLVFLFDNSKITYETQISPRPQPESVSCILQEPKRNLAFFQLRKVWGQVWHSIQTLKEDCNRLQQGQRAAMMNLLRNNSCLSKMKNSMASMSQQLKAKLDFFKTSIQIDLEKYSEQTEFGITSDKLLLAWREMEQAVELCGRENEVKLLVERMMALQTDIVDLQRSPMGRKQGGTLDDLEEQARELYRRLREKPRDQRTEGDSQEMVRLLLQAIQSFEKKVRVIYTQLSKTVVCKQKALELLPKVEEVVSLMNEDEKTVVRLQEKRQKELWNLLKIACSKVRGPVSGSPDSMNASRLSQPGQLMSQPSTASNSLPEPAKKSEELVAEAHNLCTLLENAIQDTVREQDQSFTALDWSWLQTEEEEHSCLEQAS
# [9] = molecular target: T3, Inhibitor of nuclear factor kappa-B kinase subunit beta (Homo sapiens); conditions: at 1 µM
# [10] = molecular target: T4, Inhibitor of nuclear factor kappa-B kinase subunit epsilon (Homo sapiens) (UniProt Q14164); conditions: at 0.1 µM
# T4 sequence (whole entry): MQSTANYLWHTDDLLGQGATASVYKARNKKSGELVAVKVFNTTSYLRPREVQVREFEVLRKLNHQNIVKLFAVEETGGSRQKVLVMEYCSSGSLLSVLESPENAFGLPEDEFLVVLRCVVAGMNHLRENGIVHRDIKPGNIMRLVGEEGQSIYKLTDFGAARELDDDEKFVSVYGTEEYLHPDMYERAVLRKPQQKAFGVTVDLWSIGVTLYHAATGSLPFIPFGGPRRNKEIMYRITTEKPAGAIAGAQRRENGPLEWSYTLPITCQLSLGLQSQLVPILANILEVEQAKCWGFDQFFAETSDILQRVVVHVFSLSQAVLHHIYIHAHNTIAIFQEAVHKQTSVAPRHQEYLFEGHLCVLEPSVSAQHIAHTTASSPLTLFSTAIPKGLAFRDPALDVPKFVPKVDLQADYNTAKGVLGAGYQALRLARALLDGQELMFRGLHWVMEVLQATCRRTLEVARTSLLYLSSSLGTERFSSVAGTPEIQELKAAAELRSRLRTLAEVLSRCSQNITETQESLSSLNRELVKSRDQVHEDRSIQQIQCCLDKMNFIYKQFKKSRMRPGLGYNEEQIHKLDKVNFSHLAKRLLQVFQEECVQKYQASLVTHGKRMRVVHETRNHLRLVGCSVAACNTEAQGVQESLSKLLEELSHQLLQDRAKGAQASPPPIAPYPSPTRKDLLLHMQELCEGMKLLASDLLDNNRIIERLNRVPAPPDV
# [11] = molecular target: T4, Inhibitor of nuclear factor kappa-B kinase subunit epsilon (Homo sapiens); conditions: at 1 µM
# [12] = molecular target: T5, Serine/threonine-protein kinase Nek1 (Homo sapiens) (UniProt Q96PY6); conditions: at 0.1 µM
# T5 sequence (whole entry): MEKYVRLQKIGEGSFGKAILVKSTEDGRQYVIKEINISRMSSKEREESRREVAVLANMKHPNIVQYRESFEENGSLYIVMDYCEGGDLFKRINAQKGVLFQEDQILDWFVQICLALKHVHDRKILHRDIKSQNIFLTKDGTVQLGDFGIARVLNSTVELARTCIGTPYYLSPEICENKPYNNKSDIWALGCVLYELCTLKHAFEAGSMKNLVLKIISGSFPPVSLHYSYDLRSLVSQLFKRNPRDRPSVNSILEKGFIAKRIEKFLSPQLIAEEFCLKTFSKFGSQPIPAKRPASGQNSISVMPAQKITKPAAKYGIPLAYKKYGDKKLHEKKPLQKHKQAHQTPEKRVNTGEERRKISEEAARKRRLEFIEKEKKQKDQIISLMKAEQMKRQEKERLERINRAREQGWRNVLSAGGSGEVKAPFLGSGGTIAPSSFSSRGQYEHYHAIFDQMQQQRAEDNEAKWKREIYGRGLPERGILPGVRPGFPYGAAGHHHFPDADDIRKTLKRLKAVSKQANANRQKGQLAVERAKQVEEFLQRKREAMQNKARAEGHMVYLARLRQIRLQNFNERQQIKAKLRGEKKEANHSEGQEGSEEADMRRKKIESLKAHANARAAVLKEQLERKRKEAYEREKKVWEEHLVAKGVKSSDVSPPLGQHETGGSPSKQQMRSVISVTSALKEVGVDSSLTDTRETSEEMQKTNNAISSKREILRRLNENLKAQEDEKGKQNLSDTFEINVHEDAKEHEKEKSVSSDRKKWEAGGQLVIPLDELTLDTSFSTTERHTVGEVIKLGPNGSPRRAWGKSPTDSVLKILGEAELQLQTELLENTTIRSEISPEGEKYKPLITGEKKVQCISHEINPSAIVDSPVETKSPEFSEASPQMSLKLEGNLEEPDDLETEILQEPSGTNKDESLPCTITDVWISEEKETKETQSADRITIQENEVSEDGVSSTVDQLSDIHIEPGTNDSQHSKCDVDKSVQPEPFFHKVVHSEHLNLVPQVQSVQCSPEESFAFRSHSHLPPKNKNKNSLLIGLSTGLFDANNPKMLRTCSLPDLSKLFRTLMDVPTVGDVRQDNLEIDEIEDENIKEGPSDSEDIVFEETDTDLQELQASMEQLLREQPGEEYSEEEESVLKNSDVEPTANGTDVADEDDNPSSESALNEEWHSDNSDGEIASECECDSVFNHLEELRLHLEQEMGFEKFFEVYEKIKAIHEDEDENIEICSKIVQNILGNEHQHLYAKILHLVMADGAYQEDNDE
# [13] = molecular target: T5, Serine/threonine-protein kinase Nek1 (Homo sapiens); conditions: at 1 µM
# [14] = molecular target: T6, Serine/threonine-protein kinase Nek2 (Homo sapiens) (UniProt P51955); conditions: at 0.1 µM
# T6 sequence (whole entry): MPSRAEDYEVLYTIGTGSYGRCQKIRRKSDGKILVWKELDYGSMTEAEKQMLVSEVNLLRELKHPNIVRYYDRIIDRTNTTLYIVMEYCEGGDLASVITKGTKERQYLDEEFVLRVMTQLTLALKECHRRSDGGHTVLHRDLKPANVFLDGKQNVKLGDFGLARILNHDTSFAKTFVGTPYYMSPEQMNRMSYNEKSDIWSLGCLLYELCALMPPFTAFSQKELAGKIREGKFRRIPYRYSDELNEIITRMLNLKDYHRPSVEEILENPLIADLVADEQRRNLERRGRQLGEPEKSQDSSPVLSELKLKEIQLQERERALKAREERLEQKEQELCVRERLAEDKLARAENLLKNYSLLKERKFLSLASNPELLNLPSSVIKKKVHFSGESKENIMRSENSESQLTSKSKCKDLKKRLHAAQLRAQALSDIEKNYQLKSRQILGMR
# [15] = molecular target: T6, Serine/threonine-protein kinase Nek2 (Homo sapiens); conditions: at 1 µM
# [16] = molecular target: Serine/threonine-protein kinase Nek6 (Homo sapiens) (UniProt Q9HC98); conditions: at 0.1 µM
# Serine/threonine-protein kinase Nek6 (Homo sapiens), sequence (Q9HC98 whole entry): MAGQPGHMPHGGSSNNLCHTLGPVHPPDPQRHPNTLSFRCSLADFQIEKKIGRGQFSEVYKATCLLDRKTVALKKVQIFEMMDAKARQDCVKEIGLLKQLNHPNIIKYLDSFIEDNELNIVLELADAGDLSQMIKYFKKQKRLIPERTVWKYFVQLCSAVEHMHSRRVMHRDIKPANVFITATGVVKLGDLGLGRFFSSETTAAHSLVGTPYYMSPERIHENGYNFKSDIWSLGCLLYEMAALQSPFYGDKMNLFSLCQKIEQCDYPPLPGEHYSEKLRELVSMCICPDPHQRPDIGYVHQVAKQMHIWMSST
# [17] = molecular target: Serine/threonine-protein kinase Nek6 (Homo sapiens) (UniProt Q9HC98); conditions: at 1 µM
# [18] = molecular target: Serine/threonine-protein kinase Nek7 (Homo sapiens) (UniProt Q8TDX7); conditions: at 0.1 µM
# Serine/threonine-protein kinase Nek7 (Homo sapiens), sequence (Q8TDX7 whole entry, looked up): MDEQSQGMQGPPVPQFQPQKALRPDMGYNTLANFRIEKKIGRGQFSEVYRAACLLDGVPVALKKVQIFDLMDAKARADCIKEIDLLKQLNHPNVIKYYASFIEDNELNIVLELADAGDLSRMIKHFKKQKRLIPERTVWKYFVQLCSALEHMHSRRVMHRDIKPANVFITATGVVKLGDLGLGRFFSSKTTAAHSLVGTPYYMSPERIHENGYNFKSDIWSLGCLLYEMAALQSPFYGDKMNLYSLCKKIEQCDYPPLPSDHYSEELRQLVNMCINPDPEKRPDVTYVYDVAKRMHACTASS
# [19] = molecular target: Serine/threonine-protein kinase Nek7 (Homo sapiens) (UniProt Q8TDX7); conditions: at 1 µM
# [20] = molecular target: T7, Serine/threonine-protein kinase Nek9 (Homo sapiens) (UniProt Q8TD19); conditions: at 0.1 µM;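 note: reported value is the mean percent inhibition of NEK9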
# T7 sequence (whole entry): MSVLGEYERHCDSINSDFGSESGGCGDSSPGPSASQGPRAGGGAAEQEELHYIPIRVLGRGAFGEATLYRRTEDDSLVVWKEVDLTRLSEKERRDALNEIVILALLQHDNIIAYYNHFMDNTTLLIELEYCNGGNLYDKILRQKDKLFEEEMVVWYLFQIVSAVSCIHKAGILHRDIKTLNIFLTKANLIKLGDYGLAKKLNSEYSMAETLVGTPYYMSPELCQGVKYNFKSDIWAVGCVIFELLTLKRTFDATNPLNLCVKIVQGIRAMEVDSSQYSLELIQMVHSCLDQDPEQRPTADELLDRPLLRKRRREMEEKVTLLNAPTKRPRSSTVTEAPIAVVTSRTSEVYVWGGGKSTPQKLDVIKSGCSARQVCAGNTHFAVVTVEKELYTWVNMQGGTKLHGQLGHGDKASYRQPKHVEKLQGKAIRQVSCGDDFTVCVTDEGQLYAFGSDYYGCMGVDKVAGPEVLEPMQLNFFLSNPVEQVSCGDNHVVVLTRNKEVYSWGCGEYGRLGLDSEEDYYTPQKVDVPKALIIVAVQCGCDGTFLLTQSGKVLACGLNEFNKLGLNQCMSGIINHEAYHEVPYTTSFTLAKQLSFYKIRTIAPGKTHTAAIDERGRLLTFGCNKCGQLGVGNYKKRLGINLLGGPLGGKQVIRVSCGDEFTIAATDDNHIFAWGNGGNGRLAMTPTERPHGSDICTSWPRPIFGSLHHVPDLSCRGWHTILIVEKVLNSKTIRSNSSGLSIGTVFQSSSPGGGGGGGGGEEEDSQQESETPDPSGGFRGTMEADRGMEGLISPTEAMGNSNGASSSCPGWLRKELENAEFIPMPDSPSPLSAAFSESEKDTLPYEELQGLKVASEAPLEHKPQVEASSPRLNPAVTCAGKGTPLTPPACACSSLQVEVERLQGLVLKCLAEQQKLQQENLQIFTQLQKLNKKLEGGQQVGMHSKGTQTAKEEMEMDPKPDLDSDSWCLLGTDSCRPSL
# Sphingosine kinase 1 (Homo sapiens), sequence (Q9NYA1 whole entry): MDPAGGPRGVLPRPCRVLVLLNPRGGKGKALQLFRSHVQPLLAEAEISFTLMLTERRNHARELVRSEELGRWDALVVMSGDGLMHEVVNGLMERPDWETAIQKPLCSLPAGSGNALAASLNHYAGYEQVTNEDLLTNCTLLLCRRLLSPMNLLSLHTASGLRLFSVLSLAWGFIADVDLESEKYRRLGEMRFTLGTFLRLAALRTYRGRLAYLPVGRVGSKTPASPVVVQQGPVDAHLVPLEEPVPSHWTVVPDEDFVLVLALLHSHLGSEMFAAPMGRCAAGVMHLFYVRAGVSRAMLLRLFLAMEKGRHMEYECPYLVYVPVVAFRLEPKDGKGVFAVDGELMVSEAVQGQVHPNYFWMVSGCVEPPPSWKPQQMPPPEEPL
smiles,measurement,setting,value
CS(=O)(=O)Nc1ccc(-c2ccc3c(NC(=O)C4CC4)n[nH]c3c2)cc1,inhibition,[1],-3.21%
same,inhibition,[2],1.2%
same,inhibition,[3],0%
same,inhibition,[4],2.09%
same,inhibition,[5],0.41%
same,inhibition,[6],6.65%
same,inhibition,[7],-3.42%
same,inhibition,[8],3.69%
same,inhibition,[9],1.2%
same,inhibition,[10],-0.23%
same,inhibition,[11],2.67%
same,inhibition,[12],1.54%
same,inhibition,[13],-3.13%
same,inhibition,[14],4.81%
same,inhibition,[15],3.7%
same,inhibition,[16],1.17%
same,inhibition,[17],-2.29%
same,inhibition,[18],4.35%
same,inhibition,[19],2.55%
same,inhibition,[20],2.89%

# From ChEMBL document CHEMBL1961873, “Compounds: GSK PKIS; Assays: Nanosyn kinase panel” (2012)
